Bioassay records (PubChem BioAssay)
Only some compounds are listed: those with a hit (about 2.4% of all), similar ones and a draw of the others.
D2 ag-1 = activates the human D2 dopamine receptor; P14416; HEK293 T-REx D2 cells, calcium flux agonist mode; activation, % at 2 µM; hit rate 0.53% among 340,000; AID 485358;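 active means activation over 3 SD above normal in the single-dose calcium agonist read, cut at about 30% in these data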; further: 0% is about no effect
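In this primary screen, compounds producing a positive calcium signal within 180 s of addition to tetracycline-induced, force-coupled HEK293 Trex D2 cells are flagged; cells are dye-loaded with a no-wash calcium kit beforehand.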
D2 antag = antagonists of human D2 dopamine receptor. P14416. HEK293 TREx D2 cells, calcium flux, dopamine EC80. inhibition, % at 10 µM. hit rate 2% among 340,000. AID 485344; in the data active means inhibition above about 30%; inactive means below that, where a call was filed; further: 0% is about no effect
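Antagonism is scored as inhibition of an EC80 dopamine-evoked calcium signal in a force-coupled, tetracycline-inducible HEK293 T-REx D2 line, with compound present 180 s before agonist.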
D2 PAM-1 = positive allosteric modulators of human D2 dopamine receptor | P14416 | HEK293 T-REx D2, calcium flux, EC20 dopamine potentiation | potentiation, % at 10 µM | hit rate 0.34% among 340,000 | AID 485347;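 active means potentiation over 3 SD above the plate norm, cut at about 30% in these data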; further: 0% is about no effect
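Tetracycline-induced HEK293 T-REx cells force-coupled to calcium signalling expressed D2; compounds were pin-added after a 10 s baseline, read kinetically 180 s, then an EC20 dopamine challenge followed with a further 180 s calcium read.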
D2 PAM-2 = positive allosteric modulators of human D2 dopamine receptor; DiscoveRx D2 beta-arrestin cells, luminescence, 90 min; 100% = 57 uM dopamine signal; potentiation, % (no concentration beside the values); hit rate 0.23% among 360,000; AID 624464; in the data active means potentiation above about 50%; inconclusive means mostly about 30% to 49%
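D2 cells co-treated with compound plus 50 nM dopamine (EC20) for 90 min at 37 deg C to detect potentiation. Beta-arrestin recruitment was read as enzyme-fragment luminescence after 1 h at ambient temperature. Full response was set by 57 uM dopamine.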
D2 ag-2 = human D2 receptor agonism in beta-arrestin assay | hit rate 0.084% among 360,000 | activation, % (test concentration not listed) | DiscoveRx PathHunter D2 beta-arrestin, luminescence, 90 min; 100% = 57 uM dopamine signal | P14416; in the data active means activation above about 40%; inconclusive means between about 15% and that limit
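Agonist mode: compounds alone added to overnight-plated D2 PathHunter cells for 90 min at 37 C, with 57 uM final dopamine (EC100) defining full response. Beta-arrestin recruitment detected by chemiluminescent reagent, read after 1 h at ambient temperature.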
D3 ag = activates human D3 dopamine receptor beta-arrestin recruitment; shares compounds with D2 ag-1; DiscoveRx D3 beta-arrestin cells, luminescence, 90 min; Potency, µM (highest dose often 76.9 µM), inactives show top-dose activation, hits mostly activators; hit rate 4% among 2,300; AID 720506;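 further: potency means the concentration at half of the fitted maximal effect; 100% = dopamine control response; nearly all actives have a fitted effect of over 70% in size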
Target sequence (P35462 whole entry, looked up): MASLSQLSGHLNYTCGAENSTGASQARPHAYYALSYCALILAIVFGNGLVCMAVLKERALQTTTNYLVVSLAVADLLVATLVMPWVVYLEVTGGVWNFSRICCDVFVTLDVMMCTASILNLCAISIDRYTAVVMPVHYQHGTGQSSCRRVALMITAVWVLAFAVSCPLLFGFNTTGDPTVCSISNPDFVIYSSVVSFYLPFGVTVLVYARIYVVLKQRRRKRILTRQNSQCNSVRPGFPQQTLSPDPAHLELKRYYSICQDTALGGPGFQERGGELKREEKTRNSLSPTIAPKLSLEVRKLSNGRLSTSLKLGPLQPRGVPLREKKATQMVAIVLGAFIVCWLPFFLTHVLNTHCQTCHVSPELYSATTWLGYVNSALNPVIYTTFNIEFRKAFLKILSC
D2 ag-3 = D2 receptor agonism, beta-arrestin counterscreen; DiscoveRx PathHunter D2 beta-arrestin, luminescence, 90 min; response scale: percent relative to full dopamine signal; shares compounds with D2 ag-1; AID 720507; hit rate 5.9% among 2,300; Potency, µM (highest dose often 76.9 µM), without a hit: at the highest dose activation, most hits filed as activators; further: potency means the concentration at half of the fitted maximal effect; % of control where 0% means no effect; nearly all actives have a fitted effect of over 70% in size
Numbers without * were called inactive; ? = inconclusive; . = not tested or not shown. Unless noted, the call rests on the fitted dose curve; in most records, active means well fitted activation curve with a large enough effect; inconclusive means small, poorly fitted or top-dose-only effect; inactive means flat fitted curve, though single readings scatter.

SMILES	D2 ag-1	D2 antag	D2 PAM-1	D2 PAM-2	D2 ag-2	D3 ag	D2 ag-3
Cc1cccc(C)c1NC(=O)CN(Cc1ccc(Br)cc1)S(=O)(=O)c1ccccc1	3	.	-1	.	.	.	.
CC1CCCN(CCC(=O)c2ccc(Br)cc2)C1 (stereo not given)	-1	29	-11	-50	0	.	.
Cc1c(-c2csc(N)n2)cnn1C	10	26	2	12	?	11µM*	22%
C/C(Cn1cnc([N+](=O)[O-])n1)=N\NC(=O)c1ccc(O)cc1O	6	-4	17	1	-4	?	1%
O=C(c1ccco1)N1CCN(Cc2nc(-c3cccs3)no2)CC1	4	-3	-11	15	8	6%	13%
CC(C)(O[C@@H]1O[C@H](CO)[C@@H](O)[C@H](O)[C@H]1O)[C@@H]1CC=C(C(=O)O)CC1	-1	-18	10	5	-2	-3%	-2%
CCN(C(=O)CSc1nc2ccccc2n1Cc1ccccc1C#N)c1ccccc1	1	.	8	.	.	.	.
CCCC(C)NC(=O)Cc1ccc(Br)cc1 (stereo not given)	0	-5	26	-13	-1	-12%	-2%
COc1ccc(C)cc1NC(=O)C(Sc1nnc(-c2cccs2)o1)c1ccccc1 (stereo not given)	-1	13	8	-7	-2	-15%	-3%
CCOC(=O)c1[nH]ncc1CN1CCCC(C(=O)c2ccc(OC)c(OC)c2)C1 (stereo not given)	.	.	.	-9	1	.	.
Cc1ccc(S(=O)(=O)N2CCN(CC(=O)N3CCOCC3)CC2)cc1	0	-6	10	-3	-8	.	.
O=c1c2sc3ccccc3c2n(Cc2cccc(C(F)(F)F)c2)c(=O)n1Cc1ccc(F)cc1	-1	.	0	.	.	.	.
COc1cccc(C(=O)/C=C/Nc2ccc(S(=O)(=O)Nc3cc(OC)nc(OC)n3)cc2)c1	0	-20	-5	-5	-2	.	.
COc1ccc(N2CCN(CC(O)COc3ccc(C(C)(C)C)cc3)CC2)cc1 (stereo not given)	9	.	-2	.	.	.	.
Nc1c(C(=O)c2ccc(Cl)cc2)sc2nsc(SCCN3CCOCC3)c12	16	-8	11	-4	-1	2%	2%
C/C(=N\NC(=S)Nc1cccc(C)c1)c1ccccc1	-1	-6	12	-40	-8	.	.
COc1ccc(CC2(CO)CCN(Cc3cccc4nccnc34)CC2)cc1	0	-4	5	-15	-21	.	.
FC(F)(F)c1nnc2ccc(NCc3cccnc3)nn12	-2	-10	2	-1	0	.	.
CCOc1ccc(C(=O)CN2C(=O)NC3(CCCCCC3)C2=O)cc1	0	-2	5	1	-5	.	.
CN(C)S(=O)(=O)c1cccc(NC(=S)NCCc2ccccn2)c1	1	24	-9	-11	-3	.	.
CCCN1CCC2(CC1)C(C#N)=C(N)Oc1c2sc2nc(C)cc(C)c12	78*	96*	-21	-3	11	22%	-2%
CCCOc1ccc(C(=O)Nc2ccc3oc(-c4ccc(N(C)C)cc4)nc3c2)cc1	0	.	14	.	.	.	.
O=C(O)c1cccc(-n2c(/C=C/c3ccc([N+](=O)[O-])cc3)nc3ccccc3c2=O)c1	0	13	4	0	-2	9%	6%
CCCCCn1c(=O)[nH]c2cc(C(=O)NCc3ccc(F)cc3)ccc2c1=O	1	.	5	.	.	.	.
CCCn1c2ccccc2c2cnn(CC(=O)N(CCCOC(C)C)Cc3ccco3)c(=O)c21	-1	.	2	.	.	.	.
SMILES	D2 ag-1	D2 antag	D2 PAM-1	D2 PAM-2	D2 ag-2	D3 ag	D2 ag-3
Cc1ccccc1CSc1ncc(Cl)c(C(=O)Nc2nc3ccc(F)cc3s2)n1	1	.	-1	.	.	.	.
COc1ccc(NC(=O)c2ccc(S(=O)(=O)N3CCCCCC3)cc2)c(OC)c1	-1	-8	6	-3	2	.	.
CCOC(=O)N1CCC(N2CCN(c3ccccc3)CC2)CC1	45*	74*	-11	9	?	?	?
COc1ccc(C2CC(O)(c3ccccc3)Oc3cc(OC)cc(OC)c32)cc1 (stereo not given)	0	4	10	2	5	19%	4%
O=C(CCn1c(=O)c2cccn2c2cccnc21)Nc1ccccc1Br	1	.	2	.	.	.	.
Cc1ccc(N2CCN(C(=O)CCc3c(C)nc4ncnn4c3C)CC2)c(C)c1	.	.	-4	.	.	.	.
CC(=O)Nc1ccc(S(=O)(=O)NCCC(=O)NCCOc2ccccc2)cc1	15	-3	-10	-3	5	-3%	12%
Cc1ccc(-c2c(C(=O)N/N=C/c3cccs3)nnn2-c2nonc2N)cc1	.	.	16	-2	2	-3%	-2%
CC(C)N1CCN(Cc2cccc(-c3ccco3)c2)CC1CCO (stereo not given)	0	14	-3	-16	3	-8%	-6%
NC(=O)c1ccc(NC(=O)CN2CCOCC2)cc1	0	-6	-5	-13	0	.	.
Cn1c(=O)c(C(=O)COC(=O)c2cc(C(F)(F)F)nc3ccccc23)c(N)n(Cc2ccccc2)c1=O	1	5	-1	.	.	.	.
COc1ccc(OCC(O)CN2CCN(c3ncccn3)CC2)cc1 (stereo not given)	70*	62*	-20	-19	?	?	?
O=C(c1ccco1)N1CCN(Cc2cccc3ccccc23)CC1	58*	76*	-23	14	14	?	?
CCCCNCCCOc1cccc(Cl)c1Cl	49*	87*	-35	-11	3	11%	12%
O=C(c1cccs1)N(Cc1ccco1)C1CCS(=O)(=O)C1 (stereo not given)	58*	41*	-20	21	?	17%	25%
O=C(CN1C(=O)COc2ccc(S(=O)(=O)N3CCOCC3)cc21)NCc1ccc(F)cc1	-1	.	-3	.	.	.	.
CCOc1ccc(NC(=O)CSc2cc(C)c3ccccc3n2)cc1	1	.	.	.	.	.	.
O=c1c2ccccc2[nH]c(=S)n1CCCN1CCN(c2ccccc2F)CC1	71*	81*	-29	-12	?	14%	26%
Cc1ccc(C)c(Nc2nn3c(=O)c4ccc(C(=O)N(C)Cc5ccccc5)cc4nc3s2)c1	0	.	4	.	.	.	.
